Assay results from PubChem BioAssay (NCATS).
Records with an inconclusive call do not appear. The source made the active and inactive calls. Calls come from the whole dose curve; as a rule, active = well fitted curve in the direction sought with a large enough effect; inconclusive = small, poorly fitted or top-dose-only effect, or another doubt; inactive = no such curve, though single readings can be large; an effect the other way counts as inactive or inconclusive.

Tests used:
[1] = qHTS of pediatric cancer cell lines to identify multiple opportunities for drug repurposing: Primary screen for NB1643 cells (AID 1347099); note: nearly all actives have a fitted effect of over 50% in size
Summary of the method: (§1)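 Cells seeded at 500-1,000 cells/well in growth media, rested 5 hours at 37 degrees C, 5% CO2, then dosed; MIPE compounds at 11-point (from 0.78 nM) and NPC at 8-point (from 0.59 nM) final concentrations. Viability by CellTiter-Glo luminescence after 48 hours.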

[2] = qHTS of pediatric cancer cell lines to identify multiple opportunities for drug repurposing: Primary screen for LAN-5 cells (AID 1347100)
Summary of the method: (§2)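 Cells (500-1,000/well) in growth media were settled 5 h at 37 degrees C, then given compounds for 48 h. Viability was read as CellTiter-Glo luminescence. Primary runs used MIPE at 11 points (0.78 nM-46 µM) and NPC at 8 points (0.59 nM-46 µM); follow-ups used 11 points.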

[3] = qHTS of pediatric cancer cell lines to identify multiple opportunities for drug repurposing: Primary screen for BT-12 cells (AID 1347101); note: nearly all actives have a fitted effect of over 25% in size
Summary of the method: (§3)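 Cells (500-1,000/well) rested 5 h, then received compounds for 48 h; metabolically active cells were measured by CellTiter-Glo luminescence. Final concentrations spanned up to 46 µM (MIPE, 11-point) or 0.59 nM-46 µM (NPC, 8-point) in primary screens, 11-point in follow-ups.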

[4] = qHTS of pediatric cancer cell lines to identify multiple opportunities for drug repurposing: Primary screen for Rh18 cells (AID 1347102); note: nearly all actives have a fitted effect of over 65% in size
Summary of the method: as §2

[5] = qHTS of pediatric cancer cell lines to identify multiple opportunities for drug repurposing: Primary screen for OHS-50 cells (AID 1347103); note: nearly all actives have a fitted effect of over 40% in size
Summary of the method: as §3

[6] = qHTS of pediatric cancer cell lines to identify multiple opportunities for drug repurposing: Primary screen for RD cells (AID 1347104); note: nearly all actives have a fitted effect of over 55% in size
Summary of the method: as §1

[7] = qHTS of pediatric cancer cell lines to identify multiple opportunities for drug repurposing: Primary screen for MG 63 (6-TG R) cells (AID 1347105); note: nearly all actives have a fitted effect of over 50% in size
Summary of the method: as §1

[8] = qHTS of pediatric cancer cell lines to identify multiple opportunities for drug repurposing: Primary screen for control Hh wild type fibroblast cells (AID 1347106);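 note: series mostly up to about 46 µM; a drop in luminescence marks cytotoxicity and a rise apparent proliferation; nearly all actives have a fitted effect of over 55% in size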
Summary of the method: as §2

[9] = qHTS of pediatric cancer cell lines to identify multiple opportunities for drug repurposing: Primary screen for Rh30 cells (AID 1347107); note: series mostly up to about 46 µM; nearly all actives have a fitted effect of over 75% in size
Summary of the method: as §2

[10] = qHTS of pediatric cancer cell lines to identify multiple opportunities for drug repurposing: Primary screen for Rh41 cells (AID 1347108);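 note: series mostly up to about 46 µM; luminescence drop marks cytotoxic hits; nearly all actives have a fitted effect of over 70% in size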
Summary of the method: as §1

Measured: Potency

O=C(O)P(=O)(O)O
inactive: all assays above

C[N+]12CCC(CC1)C(OC(=O)C(O)(c1ccccc1)c1ccccc1)C2 (stereo unspecified)
inactive: all assays above

CCCc1ncc(C[n+]2ccccc2C)c(N)n1
inactive: all assays above

OC1C(O)C(O)C(O)C(O)C1O (stereo unspecified)
inactive: all assays above

CC(C)NCC(O)c1ccc2ccccc2c1 (stereo unspecified)
inactive: all assays above

Cc1cccc(C)c1NC(=O)c1ccccc1C(=O)O
inactive: all assays above

CCCCCCCC/C=C\CCCCCCCCN
inactive: all assays above

CNCCc1ccccn1
inactive: all assays above

Cn1c(=O)c2[nH]c(Br)nc2n(C)c1=O
inactive: all assays above

COc1cc(O)c(C(=O)c2ccccc2)cc1S(=O)(=O)O
inactive: all assays above

CO[C@]12C[C@@H](COC(=O)c3cncc(Br)c3)CN(C)[C@@H]1Cc1cn(C)c3cccc2c13
inactive: all assays above

CCC1Nc2cc(Cl)c(S(N)(=O)=O)cc2S(=O)(=O)N1 (stereo unspecified)
inactive: all assays above

CC(C)(C)NC[C@H](O)COc1cccc2c1CCCC2=O
not listed: [8] | [9] | [10]
inactive: all other assays above

Cc1cccc(C)c1NC(=O)CN1CCCC1
not listed: [9]
inactive: all other assays above

CCC(Cc1c(I)cc(I)c(N)c1I)C(=O)O (stereo unspecified)
not listed: [8] | [9]
inactive: all other assays above

Cc1c(-c2ccccc2)oc2c(C(=O)OCCN3CCCCC3)cccc2c1=O
not listed: [7]
inactive: all other assays above

CCCCCCCCCCCCCCCC(=O)O
inactive: all assays above

CCOc1ccc(NC(C)=O)cc1
not listed: [8] | [9]
inactive: all other assays above

CCC(C(=O)OCCOCCN(CC)CC)c1ccccc1 (stereo unspecified)
not listed: [7]
inactive: all other assays above

Nc1ccc(S(=O)(=O)NCc2ccccc2)cc1
not listed: [8]
inactive: all other assays above

CC[N+](C)(CC)CCOC(=O)C(O)(c1ccccc1)C1CCCCC1 (stereo unspecified)
not listed: [8]
inactive: all other assays above

c1ccc(CC2=NCCN2)cc1
not listed: [9]
inactive: all other assays above

CC(C)(C)NCC(O)COc1cccc2c1C[C@H](O)[C@H](O)C2 (stereo partly specified)
inactive: all assays above

CCN(CC)CCNC(=O)COc1ccc(OC)cc1
not listed: [8]
inactive: all other assays above
